GALK inhibitor: qHTS Assay for Inhibitors of Human Galactokinase (GALK): NCGC Sytravon Library Screen; P51570; recombinant GALK, Kinase-Glo ATP luminescence, 1 h; 44,000 tested, under 10 active; Potency, µM (top dose mostly 57.5 µM), for the others: at the top dose activity, negative = inhibition, actives largely listed as inhibitors;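 also: plate controls were full GALK reaction for no effect and reaction lacking GALK for full effect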
Target sequence (P51570 whole entry, looked up): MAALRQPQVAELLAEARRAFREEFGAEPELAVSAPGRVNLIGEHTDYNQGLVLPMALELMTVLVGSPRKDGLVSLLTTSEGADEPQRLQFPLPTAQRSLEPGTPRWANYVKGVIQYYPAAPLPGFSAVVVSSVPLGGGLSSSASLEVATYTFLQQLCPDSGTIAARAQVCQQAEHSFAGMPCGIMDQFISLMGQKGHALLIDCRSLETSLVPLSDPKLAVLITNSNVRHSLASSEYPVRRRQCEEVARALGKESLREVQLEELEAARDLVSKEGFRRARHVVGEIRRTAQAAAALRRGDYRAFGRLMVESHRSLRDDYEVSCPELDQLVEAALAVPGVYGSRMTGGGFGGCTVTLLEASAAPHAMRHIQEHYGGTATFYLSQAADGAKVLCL
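Human GALK (5 nM) was incubated with 35 uM ATP and 100 uM galactose in 20 mM HEPES pH 8.0 with MgCl2, NaCl, DTT and BSA for 1 h at room temperature. Remaining ATP was measured by Kinase-Glo Plus luminescence.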
NTMT1 inhibitor: Primary qHTS for Inhibitors of N-terminal methyltransferase 1 (NTMT1): MTaseGlo Assay; N-terminal Xaa-Pro-Lys N-methyltransferase 1 (Homo sapiens), Q9BV86; NTMT1 MTase-Glo SAH luminescence, purified enzyme; Potency, µM (doses to about 114 µM), for the others: top-dose activity change, negative = inhibition, most hits filed as inhibitors; 59,000 compounds, 2.5% hits; AID 1645870, 2021;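 also: potency is read from the fitted curve at half-maximal effect; plate controls were DMSO vehicle for no effect and no enzyme for full effect; nearly all actives have a fitted effect of over 65% in size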
Target sequence (Q9BV86 whole entry, looked up): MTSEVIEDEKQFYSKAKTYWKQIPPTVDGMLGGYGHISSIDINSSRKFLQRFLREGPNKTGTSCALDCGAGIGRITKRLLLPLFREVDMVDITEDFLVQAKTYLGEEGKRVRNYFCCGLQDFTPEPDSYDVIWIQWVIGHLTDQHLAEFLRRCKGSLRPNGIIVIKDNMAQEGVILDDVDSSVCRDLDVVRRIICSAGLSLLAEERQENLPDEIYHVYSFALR
HTT-AS act: Primary qHTS for Identification of Small Molecule Activators of Huntingtin-Antisense Promoter Activity; HEK293 HTT-AS promoter firefly luciferase reporter, 24 h; response scale: percent change from vehicle, -100% = no light; Potency, µM (top dose mostly 57.5 µM), inactives show at the highest dose activity change, positive = activation, actives largely listed as activators; 48,000 compounds, 0.24% hits; also: potency is read from the fitted curve at half-maximal effect; nearly all actives have a fitted effect of over 55% in size
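HEK293 Fluc reporter, 2,500 cells/well, 24 h pre-culture; cpds up to 57.5 uM final, 24 h 37 degrees C; Dual-Glo, 10 min RT; normalized vehicle = 0%, zero RLU = -100%.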
TSG101-PTAP inh: qHTS Validation Assay for Inhibitors of HIV-1 Budding by Blocking the Interaction of PTAP/TSG101: Sytravon Library Screen; Potency, µM (series often up to 115 µM), most hits filed as inhibitors; 44,000 tested, under 10 active; Fluorescence polarization, FITC-PTAP peptide/Tsg101, 20 min; AID 1347069, 2019; also: potency is read from the fitted curve at half-maximal effect; 0% is about no effect
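qHTS FP binding, 20 min r.t.: 10 uM Tsg101 domain + 50 nM FITC-PTAP peptide, pH 7.5 HEPES buffer with TCEP and EDTA.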
HTT prom inh: Primary qHTS for Identification of Small Molecule Inhibitors of Huntingtin Promoter Activity | Potency, µM (top dose mostly 57.5 µM), without a hit: top-dose activity change, negative = inhibition, most hits filed as inhibitors | 48,000 compounds, 0.93% hits | HEK293 HTT promoter firefly luciferase reporter, 24 h; also: potency is read from the fitted curve at half-maximal effect; nearly all actives have a fitted effect of over 50% in size
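Luminescence was read after Dual-Glo reagent and a 10 min room-temperature incubation. Values were normalized to vehicle (0% activity) and zero RLU (-100% activity). Reporter HEK293 cells had been exposed to compounds (up to 57.5 uM final) for 24 h.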
SKOV3 invasion: Primary qHTS assay for Inhibitors of ovarian cancer metastasis using an organotypic tumor microenvironment (TME) model. 46,000 compounds, 0.1% hits. SKOV3ip1-GFP adhesion/invasion on 3D omental model, fluorescence. Potency, µM (doses to about 45.8 µM), inactives show top-dose activity change, negative = inhibition, hits mostly inhibitors;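 also: potency is read from the fitted curve at half-maximal effect; plate controls were DMSO wells for no effect and tomatine positive control wells for full effect; nearly all actives have a fitted effect of over 65% in size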
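A 3D layer of primary human omental fibroblasts, mesothelial cells, fibronectin and collagen I, grown 48 hr, received SKOV3ip1-GFP cells in serum-free medium plus compounds at 0.36-46 umol/L. After 2 hr RT and 16 hr 37 C, fixed adherent GFP cells were counted; normalized to DMSO and tomatine.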
Active calls of the source: *; ! = not confirmed by another sample; [ ] = dose if it differs, or a comment. The list is not random: actives were taken first. Their share in the collection is about 2.5%. Calls follow the shape of the dose curve; as a rule, active = well fitted curve in the direction sought with a large enough effect; inconclusive = small, poorly fitted or top-dose-only effect, or another doubt; inactive = no such curve, though single readings can be large; an effect the other way counts as inactive or inconclusive.

`Cc1cc(N[S+](=O)([O-])c2cc3c(cc2Cl)NC(=O)CO3)ccc1Cl` gave NTMT1 inhibitor -4.8%.
Screening O=C(NC1CCCc2c1cnn2-c1ccc(F)cc1F)c1ccccc1 (configuration not stated) returned NTMT1 inhibitor 79.4µM*!.
Screening CCOc1ccc(CCNC(=O)c2ccnn2Cc2cccc(C)c2)cc1OCC returned NTMT1 inhibitor 13.0%.
C=Cc1c(C)c2cc3[nH]c(cc4nc(cc5nc(cc1[nH]2)C(C)=C5CCC(=O)O)C(CCC(=O)O)=C4C)c(C)c3C=C was read as NTMT1 inhibitor 25.1µM*, HTT-AS act -7.0% and HTT prom inh 1.2%.
`CCOC(=O)C1CCN(C(=O)C(C)(C)NC(=O)Nc2cccc(OC)c2)CC1` gave NTMT1 inhibitor 8.0%[57.5 µM].
For CN1CCC(c2c(O)cc(O)c3c(=O)cc(-c4ccccc4Cl)oc23)C(O)C1 (configuration not stated) the results were NTMT1 inhibitor 35.5µM*.
`COc1ccc(C(=O)N(Cc2cc(OC)c(OC)c(OC)c2)c2ccccn2)cc1` gave GALK inhibitor -4.9%, NTMT1 inhibitor inconclusive, HTT-AS act -25.8%, TSG101-PTAP inh inactive, HTT prom inh inconclusive and SKOV3 invasion 9.2%.
Screening Cc1ccc(CCNC(=O)c2c[nH]c3ccc(S(=O)(=O)Nc4cccc(C(F)(F)F)c4)cc3c2=O)cc1 returned GALK inhibitor -1.0%, NTMT1 inhibitor 13.8%, HTT-AS act -43.4%, TSG101-PTAP inh inactive, HTT prom inh 15.8µM* and SKOV3 invasion -4.3%.
Screening C/C=C/C[C@@H](C)[C@@H](O)[C@H]1C(=O)N[C@@H](CC)C(=O)N(C)CC(=O)N(C)[C@@H](CC(C)C)C(=O)N[C@@H](C(C)C)C(=O)N(C)[C@@H](CC(C)C)C(=O)N[C@@H](C)C(=O)N[C@H](C)C(=O)N(C)[C@@H](CC(C)C)C(=O)N(C)[C@@H](CC(C)C)C(=O)N(C)[C@H](C(C)C)C(=O)N1C returned NTMT1 inhibitor 1.8%[29.8 µM].
For O=S(=O)(c1ccc(Cl)cc1)c1nnn2c1nc(NCc1ccccc1)c1sccc12 the results were GALK inhibitor -8.3%, NTMT1 inhibitor 89.1µM*, HTT-AS act -8.9%, TSG101-PTAP inh inactive, HTT prom inh -13.2% and SKOV3 invasion -3.2%.
For CC(C)CCNC(=O)c1c[nH]c2ccc(S(=O)(=O)Nc3cccc(C(F)(F)F)c3)cc2c1=O the results were GALK inhibitor 0.3%, NTMT1 inhibitor 2.4%, HTT-AS act -40.1%, TSG101-PTAP inh inactive, HTT prom inh inconclusive and SKOV3 invasion inactive.
For C[N+]1(CC2COC(c3ccccc3)(C3CCCCC3)O2)CCCCC1 (configuration not stated) the results were NTMT1 inhibitor 15.8µM*, HTT-AS act 1.2% and HTT prom inh 3.6%.
`CCCCCCCCCCCCCCCC[N+](C)(C)Cc1ccccc1` gave NTMT1 inhibitor 22.4µM*, HTT-AS act -27.9% and HTT prom inh -20.7%.
`COc1ccccc1-c1noc(-c2ccc(N3CCN(c4ccccc4)CC3)c([N+](=O)[O-])c2)n1` gave GALK inhibitor -11.9%, NTMT1 inhibitor inconclusive, HTT-AS act -14.2%, TSG101-PTAP inh inactive, HTT prom inh -16.3% and SKOV3 invasion 9.8%.
`N#Cc1c(-c2ccco2)no[n+]1[O-]` gave NTMT1 inhibitor 10.3%.
Cc1ccc(CCNC(=O)c2cc3c(s2)-c2c(C)cccc2OC3)cc1 was read as GALK inhibitor 3.2%, NTMT1 inhibitor 89.1µM*, HTT-AS act -12.0%, TSG101-PTAP inh inactive, HTT prom inh -20.3% and SKOV3 invasion -20.1%.
For CCNC(=O)C1CCN(C(=O)C(C)(C)NC(=O)Nc2ccccc2Cl)CC1 the results were NTMT1 inhibitor -1.7%[57.5 µM].
`CC1CCN(S(=O)(=O)c2ccc3c(c2)N(CC(=O)N2CCN(c4ccccc4)CC2)C(=O)CO3)CC1` gave GALK inhibitor -1.7%, NTMT1 inhibitor 89.1µM*, HTT-AS act -31.5%, TSG101-PTAP inh inactive, HTT prom inh -24.0% and SKOV3 invasion inactive.
For C=C1C(=O)O[C@@H]2[C@H]3C(C)=CC[C@@]34O[C@@]4(C)CC[C@@H]12 the results were NTMT1 inhibitor -18.1%.
`COC(=O)c1c(C)oc2ccc(N(C(=O)c3ccncc3)S(=O)(=O)c3cc(C)ccc3C)cc12` gave GALK inhibitor -0.9%, NTMT1 inhibitor 1.7%, HTT-AS act -38.6%, TSG101-PTAP inh inactive, HTT prom inh 28.2µM* and SKOV3 invasion inactive.
For FC(F)(F)c1cccc(Nc2nc3nonc3nc2Nc2ccc(Cl)cc2)c1 the results were GALK inhibitor -6.8%, NTMT1 inhibitor 8.9%, HTT-AS act -93.5%, TSG101-PTAP inh inactive, HTT prom inh 0.355µM* and SKOV3 invasion 10µM*.
`CCN(CC)CCOc1ccc(Nc2ncc3cc(-c4c(Cl)cccc4Cl)c(=O)n(C)c3n2)cc1` gave NTMT1 inhibitor 79.4µM*!, HTT-AS act -33.4%, HTT prom inh inconclusive and SKOV3 invasion -24.8%.
`O[C@@H](COc1cccc2ncccc12)CN1CCN(C2c3ccccc3[C@@H]3[C@H](c4ccccc42)C3(F)F)CC1` (some centres not stated) gave NTMT1 inhibitor 79.4µM*!, HTT-AS act -34.1%, HTT prom inh inconclusive and SKOV3 invasion -19.6%.
Screening CCCCN=C(N)NC(=N)N returned NTMT1 inhibitor 42.0%[57.5 µM].
`CCOc1ccc(S(=O)(=O)N(C(C)=O)c2ccc3oc(C)c(C(=O)OC)c3c2)cc1` gave GALK inhibitor 0.2%, NTMT1 inhibitor 8.1%, HTT-AS act -79.1%, TSG101-PTAP inh inactive, HTT prom inh 2.51µM* and SKOV3 invasion -20.2%.
Screening CCc1ccccc1N1C(=O)N(Cc2cccc(Cl)c2)c2ccccc2S1(=O)=O returned GALK inhibitor -4.5%, NTMT1 inhibitor 89.1µM*, HTT-AS act -39.8%, TSG101-PTAP inh inactive, HTT prom inh inconclusive and SKOV3 invasion 2.5%.
`C[C@@H]1CN(CC(=O)N2CC(C)(C)c3ncc(Cc4ccc(F)cc4)cc32)[C@@H](CN2CCOC[C@H]2C)CN1` gave NTMT1 inhibitor 79.4µM*!.

Bioassay records as filed in PubChem BioAssay.
